Data reported in PubChem BioAssay AID1117291 (Broad Institute, 2014).
Results with a measured potency or affinity are listed apart. Results filed as inconclusive are left out. Active and inactive are the calls of the source.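 Rule for the calls: active = compound whose fitted half-maximal potency lies at or below double its highest tested dose in every test; inconclusive = tests disagree, or a flat partial loss, or a poor fit; inactive = every test inactive.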

Experiment: HepG2 cell cytotoxicity, dose response, cytotoxicity control, CellTiter-Glo luminescence, dry powder, set 20 (AID 1117291)
Conditions: HepG2 viability, CellTiter-Glo ATP luminescence, 72 h; series mostly up to 26 µM

| Structure (SMILES) | outcome |
| --- | --- |
| N#Cc1ccc(S(=O)(=O)Nc2cc(C(F)(F)F)ccc2N2CCCCC2)cc1 | inactive |
| CC(=O)N1CCN(C(=O)C2(NC(=O)NCCc3ccccc3)CCCCC2)CC1 | inactive |
| O=S(=O)(Nc1cc(C(F)(F)F)ccc1N1CCCCC1)c1ccccc1 | inactive |
| CC(=O)N1CCN(C(=O)C(C)(C)NC(=O)Nc2ccc(C)cc2)CC1 | inactive |
| Cc1ccccc1S(=O)(=O)Nc1cc(C(F)(F)F)ccc1N1CCCCC1 | inactive |
| O=S(=O)(Nc1cc(C(F)(F)F)ccc1N1CCCCC1)c1ccc(Cl)cc1 | inactive |
| CC(=O)N1CCN(C(=O)C2(NC(=O)Nc3ccc(C)cc3)CC2)CC1 | inactive |
| CC(=O)N1CCN(C(=O)CNC(=O)Nc2ccc(C)cc2)CC1 | inactive |
| CC(=O)N1CCN(C(=O)C2(NC(=O)Nc3ccc(F)cc3)CCCC2)CC1 | inactive |
| CC(=O)N1CCN(C(=O)C2(NC(=O)Nc3ccc(C(F)(F)F)cc3)CCCCC2)CC1 | inactive |
| CC(=O)N1CCN(C(=O)[C@@H]2CCN2C(=O)Nc2ccc(C)cc2)CC1 | inactive |
| CC(=O)N1CCN(C(=O)C2(NC(=O)Nc3cccc(F)c3)CCCCC2)CC1 | inactive |
| COc1ccc(C(=O)Nc2cc(C(F)(F)F)ccc2N2CCOCC2)cc1S(=O)(=O)O | inactive |
| CC(=O)N1CCN(C(=O)C2(NC(=O)Nc3ccccc3)CCCC2)CC1 | inactive |
| O=[N+]([O-])c1ccc(S(=O)(=O)Nc2cc(C(F)(F)F)ccc2N2CCCCC2)c([N+](=O)[O-])c1 | inactive |
| CC(=O)N1CCN(C(=O)C2(NC(=O)Nc3ccc(C(C)C)cc3)CCCC2)CC1 | inactive |
